BoNT-F LC inh: BoNT/F light chain protease inhibitors, primary screen, biochemical, flow cytometry, MLPCN library. Botulinum neurotoxin type F light chain protease (Clostridium botulinum). Multiplex microsphere protease cleavage assay. inhibition, % at 10 µM. 360,000 tested, 0.22% active. AID 588497, 2011; in the data active = inhibition above about 35%, passing the limit was not always enough; inconclusive = no clear call, values can overlap the other calls; also: plate controls were buffer without enzyme for full effect and enzyme alone for no effect
BoNT A protease: BoNT/A light chain protease inhibitors, primary screen, biochemical, flow cytometry, MLPCN library | Botulinum neurotoxin type A light chain protease (Clostridium botulinum A str. ATCC 3502) | multiplex microsphere protease substrate cleavage | inhibition, % at 10 µM | 360,000 tested, 0.17% active | AID 588499, 2011; also: plate controls were buffer without enzyme for full effect and enzyme alone for no effect
GDH-TPI counter: GDH-TPI coupling enzyme inhibitors, primary screen, artefact control for M. tuberculosis FBA inhibitor project, biochemical, absorbance, full deck. AID 588335, 2011. 360,000 tested, 1.2% active. inhibition, % at 4.8 µM. GDH-TPI coupled enzyme counterscreen, NADH absorbance; in the data active = inhibition above about 30%;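 also: 0% = DMSO wells and 100% = wells lacking the enzyme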
Autofluor counter: counter-screen for toxin protease inhibitors: compound fluorescence. compound autofluorescence counterscreen, microsphere flow cytometry; hits give high values. fluorescence intensity (concentration not given with the values). 360,000 tested, 3.1% active; in the data active = fluorescence intensity above about 16000; inconclusive = no clear call, values can overlap the other calls
Anthrax LF inh2: Bacillus anthracis LF protease inhibitors, primary screen, biochemical, multiplex microsphere, MLPCN library | Lethal factor (Bacillus anthracis), P15917 | multiplex microsphere protease cleavage assay | inhibition, % at 10 µM | 360,000 tested, 0.12% active | AID 588501, 2011; also: plate controls were buffer without enzyme for full effect and enzyme alone for no effect
Target sequence (P15917 whole entry, looked up): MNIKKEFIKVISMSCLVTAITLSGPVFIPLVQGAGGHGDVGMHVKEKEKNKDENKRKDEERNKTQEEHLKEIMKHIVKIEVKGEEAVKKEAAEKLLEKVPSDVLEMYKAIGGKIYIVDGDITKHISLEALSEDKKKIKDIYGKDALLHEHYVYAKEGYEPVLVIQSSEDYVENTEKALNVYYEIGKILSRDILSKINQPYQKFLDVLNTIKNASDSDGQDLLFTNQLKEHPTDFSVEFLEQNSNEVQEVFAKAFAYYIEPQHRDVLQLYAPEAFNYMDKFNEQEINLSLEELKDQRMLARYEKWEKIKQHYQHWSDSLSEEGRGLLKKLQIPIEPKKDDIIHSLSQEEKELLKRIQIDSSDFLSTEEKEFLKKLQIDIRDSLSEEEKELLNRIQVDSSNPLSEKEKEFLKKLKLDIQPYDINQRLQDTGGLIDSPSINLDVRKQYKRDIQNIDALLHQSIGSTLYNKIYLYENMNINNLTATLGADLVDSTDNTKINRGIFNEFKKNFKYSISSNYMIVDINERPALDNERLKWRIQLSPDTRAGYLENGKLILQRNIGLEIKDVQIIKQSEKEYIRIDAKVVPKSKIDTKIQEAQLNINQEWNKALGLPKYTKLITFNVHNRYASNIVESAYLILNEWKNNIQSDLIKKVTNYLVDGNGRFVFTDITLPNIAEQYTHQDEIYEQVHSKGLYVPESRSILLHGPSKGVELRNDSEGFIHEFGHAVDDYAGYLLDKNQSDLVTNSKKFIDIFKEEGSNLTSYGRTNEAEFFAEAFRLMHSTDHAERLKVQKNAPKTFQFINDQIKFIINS
Mtb FBA inh: Mtb FBA enzyme inhibitors, primary screen, biochemical, fluorescence, strain H37Rv | inhibition, % at 1 µM | 360,000 tested, 2.3% active | purified M. tuberculosis FBA, fluorescence read-out; in the data active = inhibition above about 27%;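 also: 0% = vehicle and 100% = reference inhibitor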
The depositor's hits bear a star. Sampled rows, rich in hits. Any-hit rate of the full collection: about 6.7%. Rule as the data show it, unless noted: active = inhibition above about 30%; inconclusive = no clear call, values can overlap the other calls; inactive = below that.

What do the screens show for `O=C(c1cccn2c(=O)c3ccccc3nc12)N1CCN(Cc2ccc3c(c2)OCO3)CC1`?
BoNT-F LC inh: 0; BoNT A protease: 0; GDH-TPI counter: 20; Autofluor counter: 20636*; Anthrax LF inh2: 1; Mtb FBA inh: 23

What do the screens show for `COc1ccccc1N(CC(=O)NC(C)(C)C)C(=O)CCC(=O)Nc1nccs1`?
BoNT-F LC inh: -10; BoNT A protease: 1; GDH-TPI counter: 6; Autofluor counter: 3806; Anthrax LF inh2: -5; Mtb FBA inh: 3

How did Cc1ccc2c(c1N)C(=O)c1ccccc1C2=O do in these assays?
BoNT-F LC inh: 8; BoNT A protease: 9; GDH-TPI counter: 10; Autofluor counter: 4990; Anthrax LF inh2: -1; Mtb FBA inh: -2

What do the screens show for `Brc1cccc(-c2nc(-c3ccncc3)no2)c1`?
BoNT-F LC inh: -6; BoNT A protease: -1; GDH-TPI counter: 0; Autofluor counter: 4789; Anthrax LF inh2: -1; Mtb FBA inh: -1

What do the screens show for `O=C1C(Cl)=C(N2CCOCC2)C(=O)N1c1ccccc1Cl`?
BoNT-F LC inh: 2; BoNT A protease: 0; GDH-TPI counter: 36*; Autofluor counter: 8115; Anthrax LF inh2: 0; Mtb FBA inh: -1

How did COc1cc(/C=C(\C#N)C(N)=O)ccc1OCc1c(C)no[n+]1[O-] do in these assays?
BoNT-F LC inh: -2; BoNT A protease: 1; GDH-TPI counter: 31*; Autofluor counter: 4383; Anthrax LF inh2: -3; Mtb FBA inh: 0

Results for Cc1cc(C)nc(N/N=C/C=C/c2ccccc2)n1 ?
BoNT-F LC inh: 1; BoNT A protease: 0; GDH-TPI counter: 34*; Autofluor counter: 2114; Anthrax LF inh2: 0; Mtb FBA inh: -3

Results for CCOc1ccc(/C=N/NC(=O)c2ccc(Cn3cc(Br)cn3)o2)cc1 ?
BoNT-F LC inh: 2; BoNT A protease: 0; GDH-TPI counter: 29; Autofluor counter: 2531; Anthrax LF inh2: 0; Mtb FBA inh: 6

Results for NC(=O)Nc1ccc(C(=O)OCC(=O)c2c[nH]c3ccccc23)cc1 ?
BoNT-F LC inh: -11; BoNT A protease: -1; GDH-TPI counter: 6; Autofluor counter: 3902; Anthrax LF inh2: -2; Mtb FBA inh: 0

Results for O=C(NCc1ccccn1)c1ccccc1Cl ?
BoNT-F LC inh: 0; BoNT A protease: inconclusive; GDH-TPI counter: 6; Autofluor counter: 23233*; Anthrax LF inh2: -3; Mtb FBA inh: -1

How did COC(=O)c1ccc(CSc2nnc(CNC(=O)c3ccccc3F)o2)o1 do in these assays?
BoNT-F LC inh: -7; BoNT A protease: 0; GDH-TPI counter: 9; Autofluor counter: 2852; Anthrax LF inh2: -1; Mtb FBA inh: 2

How did CCOC(=O)c1cc(CC)sc1NC(=O)C1CC1 do in these assays?
BoNT-F LC inh: -8; BoNT A protease: -1; GDH-TPI counter: 10; Autofluor counter: 9851; Anthrax LF inh2: -2; Mtb FBA inh: 1

What do the screens show for `COc1cc([N+](=O)[O-])ccc1NC(=O)Nc1nc2c(s1)CCCC2`?
BoNT-F LC inh: 4; BoNT A protease: 0; GDH-TPI counter: 8; Autofluor counter: 1889; Anthrax LF inh2: 2; Mtb FBA inh: 2

How did COc1ccc(CCC(=O)N2CCN(S(=O)(=O)c3ccc4ccccc4c3)CC2)cc1 do in these assays?
BoNT-F LC inh: 5; BoNT A protease: 0; GDH-TPI counter: -4; Autofluor counter: inconclusive; Anthrax LF inh2: -7; Mtb FBA inh: 1

Results for O=[N+]([O-])c1cc([N+](=O)[O-])c(N2CCOCC2)cc1NCc1ccccc1 ?
BoNT-F LC inh: 8; BoNT A protease: 1; GDH-TPI counter: 31*; Autofluor counter: 3743; Anthrax LF inh2: -3; Mtb FBA inh: -4

How did O=C1c2ccccc2NC(c2ccncc2)N1c1ccccn1 (stereo not drawn) do in these assays?
BoNT-F LC inh: -2; BoNT A protease: 2; GDH-TPI counter: 3; Autofluor counter: 3694; Anthrax LF inh2: -10; Mtb FBA inh: 54*

What do the screens show for `CC1(C)Cc2c(sc3nc(SCC(=O)O)[nH]c(=O)c23)CO1`?
BoNT-F LC inh: -6; BoNT A protease: -1; GDH-TPI counter: -7; Autofluor counter: 11545; Anthrax LF inh2: 0; Mtb FBA inh: 3

How did Cn1c(SCC(=O)N2CCCC2)nnc1-c1ccc(S(=O)(=O)N2CCCC2)cc1 do in these assays?
BoNT-F LC inh: 0; BoNT A protease: 0; GDH-TPI counter: -7; Autofluor counter: 10121; Anthrax LF inh2: -1; Mtb FBA inh: 7

Results for O=C(c1cc(N2CCOCC2)c(F)cc1[N+](=O)[O-])N1CCOCC1 ?
BoNT-F LC inh: 33; BoNT A protease: 5; GDH-TPI counter: 15; Autofluor counter: 3273; Anthrax LF inh2: -6; Mtb FBA inh: 51*

How did O=C1c2ccccc2C(=O)N1Cc1nc2ccccc2c(=O)n1CCCN1CCOCC1 do in these assays?
BoNT-F LC inh: -2; BoNT A protease: 0; GDH-TPI counter: -3; Autofluor counter: 9973; Anthrax LF inh2: -3; Mtb FBA inh: 1

How did C=CCSc1nnc(-c2c[nH]c3ccccc23)n1CCOC do in these assays?
BoNT-F LC inh: -1; BoNT A protease: 1; GDH-TPI counter: 1; Autofluor counter: 22750*; Anthrax LF inh2: -2; Mtb FBA inh: 2

Results for O=C(Nc1cccc(C(F)(F)F)c1)C1CCCN1S(=O)(=O)c1cccc2cccnc12 (stereo not drawn) ?
BoNT-F LC inh: -2; BoNT A protease: inconclusive; GDH-TPI counter: -6; Autofluor counter: 20787*; Anthrax LF inh2: -1; Mtb FBA inh: -2

How did C=CCSc1cc(C)nc2c(-c3ccc(Cl)cc3)c(C)nn12 do in these assays?
BoNT-F LC inh: -1; BoNT A protease: 0; GDH-TPI counter: 2; Autofluor counter: 20069*; Anthrax LF inh2: -1; Mtb FBA inh: 0

What do the screens show for `O=C(CNS(=O)(=O)c1ccccc1)Nc1ccccc1Br`?
BoNT-F LC inh: -12; BoNT A protease: -3; GDH-TPI counter: 0; Autofluor counter: 6808; Anthrax LF inh2: -2; Mtb FBA inh: 3

What do the screens show for `COP(=O)(OC)c1nc(-c2ccc([N+](=O)[O-])cc2)oc1N1CCCCC1`?
BoNT-F LC inh: -4; BoNT A protease: 0; GDH-TPI counter: 8; Autofluor counter: 3557; Anthrax LF inh2: -2; Mtb FBA inh: -3

Results for COC(=O)Cc1c(C)nc2nc(-c3ccc(OC)cc3)[nH]n2c1=O ?
BoNT-F LC inh: 4; BoNT A protease: 0; GDH-TPI counter: -2; Autofluor counter: 22942*; Anthrax LF inh2: 0; Mtb FBA inh: 14

Results for COc1ccccc1CNS(=O)(=O)c1ccc(NC(C)=O)cc1 ?
BoNT-F LC inh: -2; BoNT A protease: -2; GDH-TPI counter: 1; Autofluor counter: 22915*; Anthrax LF inh2: -2; Mtb FBA inh: 4
